Source: PubChem BioAssay AID1211 (NMMLSC, 2008)
Activity calls are given as the source filed them. The rule behind the calls is not given here.

Target: Estrogen receptor (Homo sapiens) (UniProt P03372)
Experiment: displacement of fluorescent estrogen from ERalpha – cell-based, Cos7 ERalpha-GFP, flow cytometry, primary screen (AID 1211);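 note: 0% = DMSO vehicle wells and 100% = no E2-Alexa633 signal left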
Settings: fluorescent ligand competition, stronger effect = higher value

Chain of Estrogen receptor (Homo sapiens) (P03372 whole entry, looked up): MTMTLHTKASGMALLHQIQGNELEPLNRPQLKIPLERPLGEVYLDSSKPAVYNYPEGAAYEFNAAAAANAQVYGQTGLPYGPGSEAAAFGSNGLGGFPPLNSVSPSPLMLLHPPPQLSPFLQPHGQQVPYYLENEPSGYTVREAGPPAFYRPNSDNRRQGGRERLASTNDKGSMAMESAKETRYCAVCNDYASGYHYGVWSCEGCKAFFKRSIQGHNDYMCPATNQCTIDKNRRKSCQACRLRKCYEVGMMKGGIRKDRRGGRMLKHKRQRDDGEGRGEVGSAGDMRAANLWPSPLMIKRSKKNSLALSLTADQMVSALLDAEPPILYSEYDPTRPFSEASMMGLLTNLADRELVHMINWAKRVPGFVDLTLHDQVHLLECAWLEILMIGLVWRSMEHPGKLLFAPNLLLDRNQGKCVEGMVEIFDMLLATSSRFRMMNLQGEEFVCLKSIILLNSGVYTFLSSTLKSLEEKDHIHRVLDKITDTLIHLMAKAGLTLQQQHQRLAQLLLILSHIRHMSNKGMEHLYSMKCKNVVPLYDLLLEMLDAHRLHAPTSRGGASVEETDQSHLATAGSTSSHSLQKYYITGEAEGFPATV

SMILES	inhibition of ligand binding (at 10 µM)	inhibition of ligand binding (binding inhibition, at 0.1 µM) [%]
COc1ccc(N2Cc3cccc(C(=O)N4CCN(C(=O)c5ccco5)CC4)c3C2=O)cc1	20% (inactive)	38
Cc1cc(=O)oc2c(CN3CCC(C)CC3)c(O)c(Cl)cc12	10% (inactive)	6
Cc1ccsc1/C=C(\C(=O)c1ccc(OC(C)C)cc1)c1nc2ccccc2o1	12% (inactive)	40
C[C@]12CC[C@@H]3c4ccc(O[C@@H]5O[C@H](C(=O)O)[C@@H](O)[C@H](O)[C@H]5O)cc4CC[C@H]3[C@@H]1C[C@@H](O)[C@@H]2O	72% (active)	40
O=C1c2ccccc2NC(c2ccc(O)cc2)N1/N=C/c1ccc(O)cc1 (configuration not stated)	32% (inactive)	65
CCCCOC(=O)c1c(C)oc2ccc(NS(=O)(=O)c3ccc4c5c(cccc35)C(=O)N4)cc12	66% (active)	51
CCO/C([O-])=N/c1c[n+](N2CCOCC2)no1	0% (inactive)	12
Cc1ccc(-c2n[nH]c(=S)n2/N=C/C=C/c2ccccc2[N+](=O)[O-])cc1	1% (inactive)	14
O=C(Nc1cnn(C23CC4CC(CC(C4)C2)C3)c1)c1cnn2c(C(F)(F)F)cc(-c3ccco3)nc12	48% (inactive)	25
Nc1cc2sc(-c3ccc(C(=O)O)cc3)nc2cc1Cl	24% (inactive)	49
CCOC(=O)c1c(C)[nH]c(C)c1C(=O)CSc1nnc(-c2cc(OC)c(OC)c(OC)c2)o1	57% (inactive)	38
Cc1ccc(-c2cc(C(=O)NCc3ccco3)c3ccccc3n2)o1	60% (inactive)	58
C/C(N)=C(/C#N)C(=O)CSc1nnnn1-c1ccc(C)cc1	9% (inactive)	14
COc1ccc(OC)c(C(=O)CSc2nnc(-c3ccc(OC)c(OC)c3)o2)c1	23% (inactive)	58
O=C(COC(=O)CCC(=O)c1cccs1)NCc1ccco1	42% (active)	74
COCc1cc(=O)n2c(-c3ccc(C)cc3)n[nH]c2n1	40% (inactive)	62
COc1ccc2c(c1)c(=O)oc1cc3oc(C)c(C)c3cc12	3% (inactive)	16
O=c1c(OC2OC(CO)C(O)C(O)C2O)c(-c2ccc(O)c(O)c2)oc2cc(O)cc(O)c12 (configuration not stated)	39% (inactive)	33
Nc1nc2c(s1)CCc1c-2cnn1-c1ccccc1	13% (inactive)	21
Cc1cc(C)c(S(=O)(=O)/N=C2\C=CC(=O)C(Cl)=C2)c(C)c1	20% (inactive)	7
CCOc1ccc(C2C3=C(Nc4nc(N)[nH]c(=O)c42)c2ccccc2C3=O)cc1 (configuration not stated)	50% (inactive)	26
